Screens as filed in PubChem BioAssay.
The full list was thinned out, with hits kept by preference.
CapD inh = CapD enzyme inhibition; z-score (no concentration beside the values); 140,000 compounds, 0.23% hits; purified CapD enzyme, fluorescence intensity read-out; active compounds read low; AID 492967; in the data active = z-score mostly below about -2.9, no sharp cut-off; inactive = mostly above about -1.9
Each line names hits and unclear results; the compound was inactive in the other large screens.

CCCCOc1ccc(C2C(N3C(=O)c4c(Cl)c(Cl)c(Cl)c(Cl)c4C3=O)C(=O)N2c2ccc(Br)cc2)cc1 (stereo not drawn)	none
CC(=O)Oc1ccc(N(C(C)=O)S(=O)(=O)c2cccs2)cc1	none
O/N=C/c1c[nH]c2ccccc12	none
CCOC(=O)c1c(C)oc2ccc(OCC(=O)c3ccc(Br)cc3)cc12	none
O=C(O)CC(C(=O)O)N1C(=O)/C(=C/c2ccc(Cl)cc2)SC1=S (stereo not drawn)	none
CCN1C(=O)C(NC(C)=O)c2ccccc21 (stereo not drawn)	none
COc1c(C#N)sc2ccccc12	none
O=C(/C=C/C(=O)Nc1ccc(F)c(Cl)c1)Nc1ccc(F)c(Cl)c1	none
COc1ccc(/C=C2\SC(=S)N(C(CC(=O)O)C(=O)O)C2=O)cc1 (stereo not drawn)	none
CN=C(Nc1ccc(Cl)cc1)c1cccnc1	none
CC(=O)c1ccc(S(=O)(=O)N2CCN(C(=O)Cc3ccc(Br)cc3)CC2)cc1	none
O=C(c1ccccc1[N+](=O)[O-])N1N=C(C(F)(F)F)CC1(O)C(F)(F)F (stereo not drawn)	none
Cc1ccc(S(=O)(=O)CCc2nc(S(=O)(=O)c3ccc(C)cc3)c(N(C)C)o2)cc1	none
Cc1cc(N2CCN(c3ccccn3)CC2)n2ncnc2n1	none
CSc1nc2c(=S)[nH]c(=S)[nH]c2s1	CapD inh -5.47
Cc1cc(N2CCc3ccccc32)n2ncnc2n1	CapD inh -4.67
O=C(O/N=C/c1ccc2c(c1)OCO2)c1ccccc1Br	none
O=C(Cc1ccccc1)NCCSc1c[nH]c2ccccc12	none
CC1(C)CC(=O)C2=C(C1)Nc1[nH]n(-c3ccccc3)c(=O)c1C2c1ccco1 (stereo not drawn)	CapD inh -4.56
COc1ccc(OC)c(N2C(N)=C(C#N)C(c3ccc(OC)c(O)c3)C3=C2CCCC3=O)c1 (stereo not drawn)	none
Cc1noc(/C=C/N(C)C)c1S(=O)(=O)N(C)c1ccc(C(C)C)cc1	none
CN1/C(=C/C(=O)CSC2CCCC2)C(C)(C)c2ccccc21	none
c1ccc(N2CCN(c3c4c(nc5nncn35)CCC4)CC2)cc1	none
CCCc1ccc(/C=N/NC(=O)c2ccc([N+](=O)[O-])cc2Cl)cc1	none
Cc1ccc(S(=O)(=O)N2CCN(c3cccc(Cl)c3)CC2)cc1[N+](=O)[O-]	none
CCOc1ccc(N(C)S(=O)(=O)c2ccc3[nH]cc(C(=O)NCCC4=CCCCC4)c(=O)c3c2)cc1	none
COc1ccc(-c2c(C)sc(=NCCO)n2-c2ccccc2)cc1	none
CC(=O)Nc1ccc(NC(=O)c2ccccc2NC(=O)c2ccccc2)cc1	none
O=S(=O)(c1cc(F)c(Br)cc1F)N1CCN(c2c(Cl)cncc2Cl)CC1	none
CCCNC(=O)c1cc(-c2ccco2)on1	CapD inh -4.73
COc1ccc(N/C=C(\C#N)C(=O)N/C=N/OCc2ccc([N+](=O)[O-])cc2)cc1	none
O=C(O)c1ccc(NC(=O)c2ccc3c(c2)C(=O)N(Cc2ccco2)C3=O)cc1	CapD inh -7.55
O=C1C2=C(C(c3ccccc3)=NCCN2)C(c2cccc(F)c2)N1c1ccccc1 (stereo not drawn)	none
Cc1noc(/C=C/N(C)C)c1S(=O)(=O)NCCN1CCC(Cc2ccccc2)CC1	none
COc1cc(C(F)(F)F)nc(Oc2ccc(Cl)c3cccnc23)n1	none
NC(CO)C(=O)NNCc1ccc(O)c(O)c1O (stereo not drawn)	none
CCOC(=O)/C(C#N)=C/Nc1ccc2c(c1)OCO2	none
O=C(Nc1ccc2sc3ccccc3c(=O)c2c1)c1cccc(Cl)c1	none
NC(=O)c1ccccc1NC(=O)Nc1ccccc1	none
NC(CO)C(=O)N/N=C/c1ccc(O)c(O)c1O (stereo not drawn)	CapD inh -6.9
COc1ccc(N(C(=O)C(C)C)S(=O)(=O)c2cccs2)cc1	CapD inh -7.05
CCC1CCCCN1C(=O)CSCc1ccc(Cl)cc1 (stereo not drawn)	none
COc1ccc(/C=C/C(=O)C2(O)CCCCC2)cc1OC	CapD inh -4.51
Cc1ccc(S(=O)(=O)c2nc(Nc3nccs3)sc2Cl)cc1	CapD inh -5.1
CSC(SC)=C(C#N)c1nc2ccccc2s1	none
CCN1C(=O)c2ccc(C(=O)Nc3ccc(C(=O)O)cc3)cc2C1=O	none
O=C1/C(=C/c2cccs2)Cc2ccccc21	none
O=C(CSc1nnc(-c2ccccc2)c(-c2ccccc2)n1)Nc1ccc(F)cc1	none
COc1ccc(C(=O)CSc2nnc(-c3ccco3)c(-c3ccco3)n2)cc1	none
COc1cc(C2C(C(=O)OCCOc3ccccc3)=C(C)NC3=C2C(=O)CCC3)cc(OC)c1OC (stereo not drawn)	none
CCOC(=O)C1=C(N)n2c(s/c(=C/c3ccccc3)c2=O)=C(C(=O)OCC)C1c1ccccc1 (stereo not drawn)	none
Cc1cc(C(=O)OCC(=O)N2CCCCC2)c(C)n1-c1ccccc1	none
Cc1nc(-c2ccc(C(F)(F)F)cc2)sc1C(=O)NNC(=O)OCCN1CCN(c2ncc(Cl)cc2C(F)(F)F)CC1	none
O=C1NCC(=Nc2ccccc2)C(=O)N1	none
CC(C)(C)C(=O)N1CCC(c2nnc(-c3ccccc3)o2)CC1	none
c1csc(C2NCc3c(sc4c3CCCC4)-n3cccc32)c1 (stereo not drawn)	none
CCCc1nc2n(n1)N=C(c1ccccc1)CS2	none
CSc1nc2nc(N)nc(N)c2s1	none
O=S(=O)(Nc1ccc2nccnc2c1)c1ccc(Cl)c(Cl)c1	none
Fc1ccc(C(c2nnc(-c3ccccc3)o2)N2CCc3ccccc3C2)cc1 (stereo not drawn)	none
COc1ccc(CCNC(=O)c2cc(Sc3ccc(F)cc3)nc3ccccc23)cc1OC	none
O=C1c2ccccc2CC(=O)c2sccc21	CapD inh -6.75
CC1Cc2ccccc2N1C1=CC(=O)CCC1 (stereo not drawn)	CapD inh -5.75
O=C(/C=C/c1ccccc1)C1(O)CCCCC1	none
N#CC1=C(N)N(c2ccc(Br)cc2F)C2=C(C(=O)CCC2)C1c1ccc([N+](=O)[O-])cc1 (stereo not drawn)	none
COC(=O)C1=CN(CCC23CC4CC(CC(C4)C2)C3)C=C(C(=O)OC)C1c1cccc(Br)c1	none
N#CC(C#N)=C(N)/C(C#N)=C/c1c[nH]c2ccccc12	CapD inh -3.04
N#CC(c1ccco1)N1CCN(C(=O)c2ccccc2)CC1 (stereo not drawn)	none
COc1cc(C=C(C#N)C#N)ccc1O	CapD inh -4.3
Cc1cc(-c2onc(C)c2CO)no1	none
O=C1C=CC(=O)C(c2ccc(C(=O)O)cc2)=C1	CapD inh -7.98
O=c1[nH]c(=S)c2c(n1N1CCOCC1)CCC2	CapD inh -4.99
CC(=O)n1c(N)nc2ccccc21	none
COc1ccccc1NC(=O)Cn1cnc2sc(C(=O)N3CCN(c4ccc(F)cc4)CC3)c(C)c2c1=O	none
CC(Oc1ccc(C(C)(C)C)cc1)C(=O)NCC1CCCO1 (stereo not drawn)	none
N#C/C(=N/O)c1nc2ccccc2s1	CapD inh -4.49
CCOC(=O)/C(C#N)=C/Nc1cc(C)no1	CapD inh -4.16
Cc1noc(C(=O)N(C)C2CCCCC2)c1Cl	none
N#CC(=C1CCCCC1)c1nc2ccccc2s1	none
CN(C)c1ccc(/C=C(\C#N)C(N)=C(C#N)C#N)cc1	none
CCOC(=O)c1c(C)n(-c2ccccc2C)c2ccc(OC(=O)c3ccccc3)cc12	none
O=C1CCCC2=C1C(c1ccco1)c1c([nH]n(-c3ccccc3)c1=O)N2 (stereo not drawn)	none
CCN(CC)c1c2c(nc3nncn13)CCC2	none
Cc1ccc(-c2cnc3ccccc3[n+]2C)c(C)c1	none
Cc1cc(C)n2nc(C(=O)Nc3cccnc3)cc2n1	none
N#CC(C#N)=NNc1ccccc1C(N)=O	CapD inh -5.96
O=C(NNC(=S)Nc1cccc(Cl)c1)C1CC1	none
CNc1ccccc1C(N)=O	none
